Results from PubChem BioAssay.
Active and inactive are the calls of the source.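 How the source made its calls, unless noted: active means inhibition at or above 50% at 10 µM; inactive means inhibition below 50%.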

Key:
[1] = inhibitors of TNFa-induced NFkB p65 translocation, primary screen, imaging, HUVEC, MLSMR starter and 10KST1 sets (AID 438;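 active means inhibition above 20% together with a positive visual image hit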;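 further: compound added about 3h40 before a 20 min TNFalpha stimulation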;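 on inhibition: signal is the nuclear over cytoplasmic p65 intensity ratio per well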); settings: HUVEC TNFa-induced p65 nuclear translocation; cell count: measured here: nuclei count (cytotoxicity indicator), at 2.08 µM; inhibition: at 2 µM, stronger effect = higher value, 0% TNFa-plus-vehicle, 100% no-TNFa wells
[2] = inhibitors of mutant huntingtin aggregation, primary screen, imaging, exon1htt(103Q)mCFP cells, high-content imaging (AID 483;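 active means visual image review flags a hit and inhibition of aggregation exceeds 20%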;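 further: compound exposure lasted 3 days before fixation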;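 on nuclei count: percent of the per-plate median nuclei count of sample wells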); settings: exon1htt(103Q)mCFP cell line, aggregate imaging, at 2 µM; inhibition of aggregation: stronger effect = higher value; nuclei count: measured here: cell count, toxicity
[3] = inhibitors of E-selectin induction by TNFa, primary screen, imaging, HUVEC, immunofluorescence, MLSMR starter and 10KST1 sets (AID 487;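 active means visually confirmed hit in the image check and inhibition above 20%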;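 on inhibition: signal is fraction of cell area covered by stained E-selectin grains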;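 on nuclei count: 100% = median nuclei count of all wells on the same plate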); settings: HUVEC TNFalpha-induced E-selectin immunofluorescence imaging, at 2 µM; inhibition: stronger effect = higher value; nuclei count: measured here: cell number, toxicity
[4] = target: Voltage-gated potassium channel subunit beta-2 (Rattus norvegicus) (UniProt P62483); experiment: KvBeta enzyme negative modulators, primary screen, biochemical, NADPH fluorescence (AID 622;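 active means fluorescence slope higher than the sample average by over 3 SD, cut at about -0.22 in these data, passing the limit was not always enough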;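 further: slope of raw intensity against log time taken from 70 to 1610 s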); settings: recombinant KvBeta, 4-cyanobenzaldehyde reduction, at 10 µM, stronger effect = higher value
[5] = target: Voltage-gated potassium channel subunit beta-2 (Rattus norvegicus) (UniProt P62483); experiment: KvBeta positive modulators, primary screen, biochemical, NADPH fluorescence (AID 623;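 active means NADPH fluorescence slope more negative than the mean of all samples by about 3 SD, 99.7% confidence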;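 further: fluorescence intensity change per second fitted from 20 to 320 s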); settings: Recombinant KvBeta, NADPH fluorescence decrease slope, 10 min; at 10 µM; stronger effect = lower value
[6] = target: Alpha-2C adrenergic receptor (Homo sapiens) (UniProt P18825); experiment: modulators of alpha2C/GIRK thallium flux, primary screen, cell-based, HEK293 alpha2C/GIRK1/2 (AID 624;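 active means fluorescence slope after compound addition differing from the mean of all screened samples at 99.7% confidence, in either direction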;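 further: slope of fluorescence ratio to pre-addition baseline per second over 15 to 24 s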); settings: thallium flux BTC fluorescence, at 10 µM, actives lie on both sides
[7] = inhibitors of Sendai virus-induced IRF3 signaling, primary screen, TLR/RLR signaling modifier project, cell-based, Sendai virus stimulus, luciferase, 10K MLSCN set (AID 602276); settings: HEK293 RL24 IRF3 luciferase reporter, at 10 µM, stronger effect = higher value;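 further: firefly luciferase from ISG56 promoter only with Renilla not read in this screen; 0% = Sendai virus plus DMSO and 100% = medium plus DMSO without virus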
[8] = inhibitors of poly I:C-induced TLR3 signaling, primary screen, cell-based, poly I:C stimulus, luciferase, 10K MLSCN set (AID 602277;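 active means inhibition of the reporter signal at or above 50%; inactive means inhibition below 50%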); settings: HEK293-TLR3 RL24 IRF3 luciferase reporter, at 10 µM, stronger effect = higher value

Alpha-2C adrenergic receptor (Homo sapiens), sequence (P18825 whole entry, looked up): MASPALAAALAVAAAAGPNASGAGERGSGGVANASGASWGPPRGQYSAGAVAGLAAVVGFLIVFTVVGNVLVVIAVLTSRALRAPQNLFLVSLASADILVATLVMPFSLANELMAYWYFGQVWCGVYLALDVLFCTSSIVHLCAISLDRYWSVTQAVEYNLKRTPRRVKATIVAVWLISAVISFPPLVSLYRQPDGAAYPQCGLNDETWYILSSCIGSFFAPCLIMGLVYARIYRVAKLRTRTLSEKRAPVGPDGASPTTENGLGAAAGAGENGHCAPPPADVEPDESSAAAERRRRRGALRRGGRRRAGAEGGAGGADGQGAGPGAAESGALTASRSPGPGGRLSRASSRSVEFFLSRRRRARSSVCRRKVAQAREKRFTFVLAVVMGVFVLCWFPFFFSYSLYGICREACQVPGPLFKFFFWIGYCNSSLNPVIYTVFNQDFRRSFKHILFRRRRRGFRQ
Voltage-gated potassium channel subunit beta-2 (Rattus norvegicus), sequence (P62483 whole entry, looked up): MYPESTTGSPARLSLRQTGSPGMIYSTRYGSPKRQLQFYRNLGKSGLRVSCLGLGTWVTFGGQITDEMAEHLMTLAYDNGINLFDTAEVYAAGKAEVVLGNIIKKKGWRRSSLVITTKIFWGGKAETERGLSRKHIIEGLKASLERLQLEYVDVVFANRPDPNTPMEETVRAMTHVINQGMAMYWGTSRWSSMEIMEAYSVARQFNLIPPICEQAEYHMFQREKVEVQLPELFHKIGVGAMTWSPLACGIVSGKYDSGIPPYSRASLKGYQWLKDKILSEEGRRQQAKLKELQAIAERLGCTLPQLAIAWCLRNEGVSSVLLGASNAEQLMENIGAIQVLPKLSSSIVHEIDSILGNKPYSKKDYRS

Row | Compound | cell count [1] | inhibition [1] | inhibition of aggregation [2] | nuclei count [2] [%] | inhibition [3] | nuclei count [3] [%] | fluorescence slope [4] | NADPH fluorescence slope [5] | slope [6] | inhibition [7] | inhibition [8]
1 | Cc1ccc(Cc2c(C)nc3c(C(=O)O)cnn3c2C)cc1 | 327 | 7.7% (inactive) | 1.1% (inactive) | 108 | -4.3% (inactive) | 105 | -0.376 (inactive) | -1.4e-05 (inactive) | 0.0026 (inactive) | 3.97% (inactive) | 19.3% (inactive)
2 | COC(=O)c1sccc1NC(=O)c1csc(C)c1 | 406 | -5.4% (inactive) | 0.6% (inactive) | 88 | -42.1% (inactive) | 123 | -0.384 (inactive) | -0.000107 (inactive) | 0.00657 (inactive) | 18.7% (inactive) | 36.8% (inactive)
3 | Cc1ccc(NC(=O)CN(c2ccc3c(c2)OCO3)S(=O)(=O)c2c(C)n[nH]c2C)cc1 | 768 | -12.5% (inactive) | -29.4% (inactive) | 108 | -39.7% (inactive) | 101 | -0.42 (inactive) | -5.2e-05 (inactive) | 0.00614 (inactive) | 6.09% (inactive) | 17.9% (inactive)
4 | Cc1c(C(=O)OCCOC(C)C)[nH]c2c1C(=O)CC(c1ccco1)C2 (stereo not drawn) | 482 | 18% (inactive) | -3.7% (inactive) | 5.8 | -59.6% (inactive) | 83.1 | -0.553 (inactive) | -3.5e-05 (inactive) | 0.00564 (inactive) | 13.8% (inactive) | 82.1% (active)
5 | CCOc1cc(-c2nc3ccccn3c2NCC2CCCO2)ccc1O (stereo not drawn) | 406 | -0.9% (inactive) | -2.6% (inactive) | 94.3 | -97% (inactive) | 83.1 | -0.091 (active) | -2.7e-05 (inactive) | 0.00327 (inactive) | -9.84% (inactive) | -3.91% (inactive)
6 | CN(C)c1ccc(NC(=O)Cn2cc3c(n2)CCCC3)cc1 | 757 | -11% (inactive) | 17.1% (inactive) | 101 | -27.2% (inactive) | 103 | -0.406 (inactive) | -4.3e-05 (inactive) | 0.00475 (inactive) | -2.34% (inactive) | -8.59% (inactive)
7 | Cn1c(=O)c2c(nc(NCCCO)n2CCc2ccccc2)n(C)c1=O | 422 | 9.7% (inactive) | -11.3% (inactive) | 105 | -27.9% (inactive) | 103 | -0.506 (inactive) | 4.3e-05 (inactive) | 0.00351 (inactive) | -9.22% (inactive) | 4.62% (inactive)
8 | O=C(O)c1ccc(COc2c(F)c(F)cc(F)c2F)cc1 | 611 | -0.8% (inactive) | 27.2% (inactive) | 102 | -50.1% (inactive) | 107 | -0.453 (inactive) | -1.9e-05 (inactive) | 0.00642 (inactive) | 8.32% (inactive) | 8.92% (inactive)
9 | Cc1cc(C(=O)NCCN2CCCCC2C)n(-c2ccccc2)n1 (stereo not drawn) | 879 | 0.6% (inactive) | 11.3% (inactive) | 96 | -39.7% (inactive) | 113 | -0.552 (inactive) | -4.7e-05 (inactive) | 0.0056 (inactive) | 1.98% (inactive) | 23.7% (inactive)
10 | CCCCNC(=O)C(C#N)c1nc2ccccc2nc1N1CCCC1 (stereo not drawn) | 289 | -6.5% (inactive) | 22.5% (inactive) | 78.4 | 9% (inactive) | 52.3 | -0.235 (inactive) | -1.3e-05 (inactive) | 0.00359 (inactive) | 16.3% (inactive) | 14% (inactive)
11 | CCN1CCN(Cc2nc3c(c(=O)n(C)c(=O)n3C)n2CC(=O)c2ccccc2)CC1 | 465 | -1.8% (inactive) | -8.6% (inactive) | 89.6 | -9.3% (inactive) | 106 | -0.556 (inactive) | -3e-05 (inactive) | 0.00683 (inactive) | 6.82% (inactive) | 38.5% (inactive)
12 | COC(=O)c1ccc2c(=O)n(CC3CCCO3)c(=S)[nH]c2c1 (stereo not drawn) | 548 | 16% (inactive) | -9.1% (inactive) | 92.8 | -137% (inactive) | 94.3 | -0.478 (inactive) | -2.8e-05 (inactive) | 0.00617 (inactive) | 14.9% (inactive) | 12.3% (inactive)
13 | COCCN(CCOC)S(=O)(=O)c1ccc(C(=O)Nc2nnc(C3CC3)o2)cc1 | 390 | -0.2% (inactive) | 0% (inactive) | 102 | 44.1% (inactive) | 100 | -0.484 (inactive) | -3.8e-05 (inactive) | 0.00677 (inactive) | 16.9% (inactive) | 24.5% (inactive)
14 | CC(C)(O)C#Cc1ccc(C(=O)N2CCN(C(=O)c3ccco3)CC2)cc1 | 547 | -7.8% (inactive) | -25.3% (inactive) | 121 | 45.3% (inactive) | 133 | -0.51 (inactive) | -3.3e-05 (inactive) | 0.00463 (inactive) | 16.5% (inactive) | 13.5% (inactive)
15 | Cc1csc(NC(=O)C(Cc2ccccc2)n2cccc2)n1 (stereo not drawn) | 497 | -3.7% (inactive) | 27% (inactive) | 56.5 | -38.3% (inactive) | 117 | -0.538 (inactive) | -5.3e-06 (inactive) | 0.0101 (active) | 1.35% (inactive) | -7.22% (inactive)
16 | CN=C(Nc1cc(C)nn1-c1ccccc1)c1ccccc1 | 455 | 0.5% (inactive) | -5.8% (inactive) | 114 | 23% (inactive) | 90.5 | -0.519 (inactive) | -2.6e-05 (inactive) | 0.00474 (inactive) | 12.8% (inactive) | 17.1% (inactive)
17 | CCOc1ccc2nc(NC(=O)C3CCCN(S(=O)(=O)c4c(C)noc4C)C3)sc2c1 (stereo not drawn) | 674 | -4% (inactive) | -0.7% (inactive) | 108 | -7.3% (inactive) | 114 | -0.592 (inactive) | -1.1e-05 (inactive) | 0.00699 (inactive) | -4.49% (inactive) | -47.9% (inactive)
18 | CN(C)CCNC(=O)c1ccc(COCC(F)(F)F)cc1 | 500 | -2.2% (inactive) | -17.1% (inactive) | 112 | -22.6% (inactive) | 99 | -0.408 (inactive) | -3.8e-05 (inactive) | 0.00605 (inactive) | 14.2% (inactive) | 9.51% (inactive)
19 | COc1ccc(NC(=O)CCc2ccccc2)cc1NC(=O)c1ccco1 | 526 | 2.3% (inactive) | 8.7% (inactive) | 88.9 | -61.5% (inactive) | 95.1 | -0.504 (inactive) | -5e-05 (inactive) | 0.0047 (inactive) | 16.7% (inactive) | 37.2% (inactive)
20 | O=C(NCCN1C(=O)C2C3C=CC(C3)C2C1=O)Nc1ccccn1 (stereo not drawn) | 635 | 0.8% (inactive) | 12.9% (inactive) | 72.4 | -12.9% (inactive) | 108 | -0.603 (inactive) | 1.9e-05 (inactive) | 0.00714 (inactive) | 7.16% (inactive) | 16.9% (inactive)
21 | CC1CCCC(C)N1C(=O)CSc1nnc(-c2cccs2)o1 (stereo not drawn) | 400 | -14% (inactive) | -29.6% (inactive) | 114 | -9.9% (inactive) | 101 | -0.382 (inactive) | -5.4e-05 (inactive) | 0.0042 (inactive) | -27.4% (inactive) | -68% (inactive)
22 | COc1ccc(N(CC(=O)Nc2ccc3c(c2)OCO3)S(=O)(=O)c2c(C)nn(C)c2C)cc1 | 538 | 11.9% (inactive) | 17.9% (inactive) | 51 | -46% (inactive) | 105 | -0.57 (inactive) | -4.5e-06 (inactive) | 0.00577 (inactive) | 10.2% (inactive) | 17.3% (inactive)
23 | COC(=O)c1c(C#N)c(N)nc2c1CCC2 | 474 | -0.6% (inactive) | 18.2% (inactive) | 80.9 | 33.1% (inactive) | 92.6 | -0.00808 (active) | -2e-06 (inactive) | 0.00834 (inactive) | 9.2% (inactive) | 8.56% (inactive)
24 | Cn1c(=N)n(CC(=O)O)c2ccccc21 | 681 | -13.8% (inactive) | 6.2% (inactive) | 114 | -51.5% (inactive) | 131 | -0.595 (inactive) | -2.3e-05 (inactive) | 0.00551 (inactive) | 9.99% (inactive) | 11.8% (inactive)
25 | CC(C)(C)C(=O)CCN1C(=O)C2(OCCO2)c2ccccc21 | 702 | -4.9% (inactive) | -30.1% (inactive) | 118 | -140% (inactive) | 123 | -0.497 (inactive) | -2.7e-05 (inactive) | 0.00626 (inactive) | 11.4% (inactive) | 22.3% (inactive)
26 | COc1cccc(C(=O)CN2CCC(NC(=O)NC3CCCCC3)CC2)c1 | 513 | -25.5% (inactive) | 10.5% (inactive) | 51.6 | -26.9% (inactive) | 114 | -0.393 (inactive) | -3.8e-05 (inactive) | 0.00349 (inactive) | 7.64% (inactive) | -12.8% (inactive)
27 | CCOC(=O)c1c(N)sn(-c2ccccc2)c1=S | 441 | -9.2% (inactive) | 5.4% (inactive) | 114 | -55.1% (inactive) | 112 | -0.37 (inactive) | -5.3e-05 (inactive) | 0.00599 (inactive) | 15.3% (inactive) | 20% (inactive)
28 | COc1ccc(CCNC(=O)c2ccncc2)cc1OC | 162 | -18.8% (inactive) | 10.4% (inactive) | 95.7 | 11.2% (inactive) | 90 | -0.499 (inactive) | -4.1e-05 (inactive) | 0.00561 (inactive) | 17.7% (inactive) | 19.9% (inactive)
